Six compounds from PubChem BioAssay (EPA / NIEHS) can be followed below.

Read-out in assay [1]: Nuclear factor erythroid 2-related factor 2 (Homo sapiens) (UniProt Q16236)
The assay is described as follows: LTEA_HepaRG_NFE2L2: Life Technologies and Expression Analysis (LTEA) Assay for Nuclear factor erythroid 2-related factor 2 (NFE2L2) Transcription Factor using HepaRG (AID 2283527).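 Also: TaqMan qRT-PCR transcript level normalised to ACTB GAPDH and POLR2A housekeeping genes.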 To be noted: mRNA level, 48 h; actives raise or lower the signal. Summed up: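 NFE2L2 transcript level was read by qRT-PCR (housekeeping ACTB/GAPDH/POLR2A normalisation) after 48 h chemical treatment of HepaRG in serum-free induction medium. Duplicate 8-point half-log curves, top 100 uM, 0.5% DMSO vehicle; up- or down-regulation fitted against vehicle.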

Read-out in assay [2]: Signal transducer and activator of transcription 3 (Homo sapiens) (UniProt P40763)
The assay is described as follows: LTEA_HepaRG_STAT3: Life Technologies and Expression Analysis (LTEA) Assay for Signal transducer and activator of transcription (STAT3) using HepaRG (AID 2283529). The following applies: mRNA level, 48 h; actives raise or lower the signal. Summed up:
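STAT3 transcript quantified by qRT-PCR against three housekeeping genes (ACTB, GAPDH, POLR2A), fitted both directions relative to DMSO. HepaRG cultures exposed 48 h to eight half-log concentrations, top 100 uM, 0.5% DMSO, serum-free induction medium.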

Read-out in assay [3]: solute carrier (SLCO1B1), SLCO1B1 (gene 10599)
The assay is described as follows: LTEA_HepaRG_SLCO1B1: Life Technologies and Expression Analysis (LTEA) Assay for solute carrier (SLCO1B1) using HepaRG (AID 2283530). The following applies: mRNA level, 48 h; actives raise or lower the signal. Put shortly:
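Differentiated human HepaRG cells were exposed for 48 h in serum-free induction medium to eight half-log concentrations, top 100 uM, in 0.5% DMSO. SLCO1B1 mRNA was measured by qRT-PCR, normalized to ACTB, GAPDH and POLR2A, and fitted bidirectionally against DMSO.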

Read-out in assay [4]: Transforming Growth Factor (TGFA), TGFA (gene 7039)
The assay is described as follows: LTEA_HepaRG_TGFA: Life Technologies and Expression Analysis (LTEA) Assay for Transforming Growth Factor (TGFA) using HepaRG (AID 2283532). To be noted: mRNA level, 48 h; actives raise or lower the signal. Put shortly:
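TGFA transcript quantified by qRT-PCR (Fluidigm arrays) against three housekeeping genes, after 48 hours chemical treatment of HepaRG cells. Top concentration 100 uM with half-log dilutions, 8 points, duplicates, 0.5% DMSO.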

Read-out in assay [5]: Transforming Growth Factor (TGFB1), TGFB1 (gene 7040)
As to the kind of experiment: LTEA_HepaRG_TGFB1: Life Technologies and Expression Analysis (LTEA) Assay for Transforming Growth Factor (TGFB1) Transporter using HepaRG (AID 2283533). The following applies: mRNA level, 48 h; actives raise or lower the signal. Summed up:
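Differentiated HepaRG cells exposed 48 hr in serum-free induction medium to eight half-log concentrations up to 100 uM (0.5% DMSO), duplicate; TGFB1 mRNA by TaqMan qRT-PCR normalised to ACTB, GAPDH, POLR2A; bidirectional fit against DMSO.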

Read-out in the next assay: TIMP1, TIMP1 (gene 7076)
The assay is described as follows: LTEA_HepaRG_TIMP1: Life Technologies and Expression Analysis (LTEA) Assay for TIMP1 using HepaRG (AID 2283534). To be noted: mRNA level, 48 h; actives raise or lower the signal. Summed up: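 Differentiated HepaRG cells exposed 48 h in serum-free induction medium, duplicates, eight half-log concentrations from 100 uM in 0.5% DMSO. TIMP1 mRNA by qRT-PCR normalized to ACTB, GAPDH, POLR2A; bidirectional fitting against DMSO.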

Read-out in assay [6]: Tumor necrosis factor receptor 1 (TNFRSF1A), TNFRSF1A (gene 7132)
The assay is described as follows: LTEA_HepaRG_TNFRSF1A: Life Technologies and Expression Analysis (LTEA) Assay for Tumor necrosis factor receptor 1 (TNFRSF1A) using HepaRG (AID 2283535). The following applies: mRNA level, 48 h; actives raise or lower the signal. Put shortly: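 Differentiated HepaRG cells in serum-free induction medium, exposed 48 h in duplicate to 8 half-log concentrations up to 100 uM in 0.5% DMSO. TNFRSF1A mRNA by Fluidigm TaqMan qRT-PCR, normalized to ACTB, GAPDH, POLR2A; bidirectional fit.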

Read-out in assay [7]: Thyroid Hormone Responsive (THRSP), THRSP (gene 7069)
As to the kind of experiment: LTEA_HepaRG_THRSP: Life Technologies and Expression Analysis (LTEA) Assay for Thyroid Hormone Responsive (THRSP) using HepaRG (AID 2283536). To be noted: mRNA level, 48 h; actives raise or lower the signal. Put shortly: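 THRSP transcript quantified by Fluidigm qRT-PCR against three housekeeping genes after 48 h chemical exposure of HepaRG cells in serum-free induction medium; eight-point half-log series, top 100 uM, 0.5% DMSO vehicle, duplicate wells.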

Read-out in assay [8]: UDP glucuronosyltransferase (UGT1A1), UGT1A1 (gene 54658)
As to the kind of experiment: LTEA_HepaRG_UGT1A1: Life Technologies and Expression Analysis (LTEA) Assay for UDP glucuronosyltransferase (UGT1A1) using HepaRG (AID 2283538). To be noted: mRNA level, 48 h; actives raise or lower the signal. Summed up: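 UGT1A1 transcript level, measured by qRT-PCR with three housekeeping genes for normalization, after 48 h treatment of human HepaRG cells (0.5% DMSO, duplicates, up to 100 uM, half-log steps, 8 points). Curves fit both directions against DMSO baseline.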

Read-out in assay [9]: UDP glucuronosyltransferase (UGT1A6), UGT1A6 (gene 54578)
As to the kind of experiment: LTEA_HepaRG_UGT1A6: Life Technologies and Expression Analysis (LTEA) Assay for UDP glucuronosyltransferase (UGT1A6) using HepaRG (AID 2283539). To be noted: mRNA level, 48 h; actives raise or lower the signal. Put shortly: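 Differentiated HepaRG cells, ~100,000/well, were exposed for 48 h in serum-free induction medium with 0.5% DMSO to 8-point half-log series topping at 100 uM, in duplicate. mRNA measured by Fluidigm TaqMan qRT-PCR, normalized to ACTB, GAPDH and POLR2A.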

Read-out in assay [10]: X-box binding protein 1 (XBP1), XBP1 (gene 7494)
The assay is described as follows: LTEA_HepaRG_XBP1: Life Technologies and Expression Analysis (LTEA) Assay for X-box binding protein 1 (XBP1) using HepaRG (AID 2283540). To be noted: mRNA level, 48 h; actives raise or lower the signal. Summed up:
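Differentiated human HepaRG cells in serum-free induction medium exposed 48 h in duplicate to eight half-log concentrations up to 100 uM in 0.5% DMSO. XBP1 mRNA measured by Fluidigm TaqMan qRT-PCR, normalized to ACTB, GAPDH, POLR2A; bidirectional fitting against DMSO.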

Assay [11] in a line: LTEA_HepaRG_LDH_cytotoxicity: Cytotoxicity Assessment in the Life Technologies and Expression Analysis (LTEA) Assay (AID 2283563; active = hit-call score of the fitted dose curve at least 0.9, where 1 is the maximum;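 as to AC50: LDH activity released into spent culture medium as a marker of cell death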). Summed up:
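Differentiated HepaRG cells in serum-free induction medium, exposed 48 h in duplicate to 8 half-log concentrations up to 100 uM in 0.5% DMSO. Cytotoxicity from LDH measured in spent medium, fit relative to DMSO.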

Read-out in assay [12]: sulfotransferase 2A1 (SULT2A1), SULT2A1 (gene 6822)
As to the kind of experiment: LTEA_HepaRG_SULT2A1: Life Technologies and Expression Analysis (LTEA) Assay for sulfotransferase 2A1 (SULT2A1) using HepaRG (AID 2283531). To be noted: mRNA level, 48 h; actives raise or lower the signal. Summed up:
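HepaRG human liver cells, 48 h exposure in serum-free induction medium to 8 half-log concentrations topping at 100 µM (0.5% DMSO), duplicate wells. SULT2A1 mRNA measured by TaqMan qRT-PCR, normalized to ACTB/GAPDH/POLR2A; bidirectional fit against DMSO.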

Read-out in assay [13]: Cellular tumor antigen p53 (Homo sapiens) (UniProt P04637)
As to the kind of experiment: LTEA_HepaRG_TP53: Life Technologies and Expression Analysis (LTEA) Assay for Tumor Protein P53 (TP53) using HepaRG (AID 2283537). To be noted: mRNA level, 48 h; actives raise or lower the signal. Summed up:
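Differentiated HepaRG cells in serum-free induction medium exposed 48 h in duplicate to 8 half-log concentrations, top 100 uM, 0.5% DMSO. TP53 mRNA by TaqMan qRT-PCR (Fluidigm), normalized to ACTB, GAPDH, POLR2A; fitted bidirectionally versus DMSO.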

In assay [14] the target is Cellular tumor antigen p53 (Homo sapiens) (UniProt P04637). The assay is described as follows: TOX21_p53_BLA_p2_ratio: Tox21 HCT-116 p53 Agonism Beta-lactamase Assay, Ratio, Phase 2 (AID 2283592; active = hit-call score of the fitted dose curve at least 0.9, where 1 is the maximum). Put shortly: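 First, HCT116 reporter cells settle for 5 h at 37C. Next, DMSO compound solutions are pinned in (217-fold dilution) and left 16 h. Finally, CCF4-AM substrate is loaded 2 h at room temperature and the 460/530 nm ratio read.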

The nature of assay [15]: TOX21_p53_BLA_p3_viability: Viability Assessment in the Tox21 HCT-116 p53 Agonism Beta-lactamase Assay, Phase 3 (AID 2283593; active = hit-call score of the fitted dose curve at least 0.9, where 1 is the maximum;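 also: cells exposed to compound for 16 h before reading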). Put shortly:
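Cellular ATP was quantified by CellTiter-Glo luminescence, read after 30 min at room temperature. Beforehand, HCT116 cells (4000/well) received compound 5 h post-seeding, 217-fold diluted from DMSO, then incubated 16 h at 37C.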

In assay [16] the target is Cellular tumor antigen p53 (Homo sapiens) (UniProt P04637). As to the kind of experiment: TOX21_p53_BLA_p3_ratio: Tox21 HCT-116 p53 Agonism Beta-lactamase Assay, Ratio, Phase 3 (AID 2283596; active = hit-call score of the fitted dose curve at least 0.9, where 1 is the maximum). Put shortly: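 Cells were seeded at 4000/well, rested 5 h at 37C, then dosed with DMSO compound solutions (217-fold dilution) for 16 h. CCF4-AM substrate was loaded for 2 h at room temperature, and the 460/530 nm emission ratio was fitted for gain of signal versus DMSO.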

Assay [17] in a line: TOX21_p53_BLA_p2_viability: Viability Assessment in the Tox21 HCT-116 p53 Agonism Beta-lactamase Assay, Phase 2 (AID 2283591; active = hit-call score of the fitted dose curve at least 0.9, where 1 is the maximum;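 also: compound exposure lasted 16 h at 37 °C; actives lower the ATP signal meaning cytotoxicity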). Summed up: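 Cytotoxicity readout: CellTiter-Glo ATP luminescence, 30 min at room temperature, after the beta-lactamase read. Cells were HCT116 exposed 16 h at 37C to compounds pin-transferred at 217-fold dilution from DMSO stocks.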
A short description of assay [18]: ATG_XTT_Cytotoxicity: Cytotoxicity Assessment in the Attagene TRANS-FACTORIAL HepG2 Assay (AID 2283584; active = hit-call score of the fitted dose curve at least 0.9, where 1 is the maximum). Summed up:
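HepG2 cells transiently transfected with GAL4-UAS multiple reporter units, dosed 24 h; cytotoxicity read by XTT as loss of signal versus DMSO baseline.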

The structures appear in SMILES notation. Values joined by “and” are separate entries in the source; they are usually repeats but may differ in a detail not shown here. Equal entries are not always repeated. Inconclusive results are not listed. Some structures have more than one record in an assay (separate samples or runs), and their calls can disagree. Active and inactive are the calls of the source. The calls were made as follows, unless noted: active = hit-call score of the fitted dose curve at least 0.9, where 1 is the maximum; inactive = score below 0.9.

Chain of Nuclear factor erythroid 2-related factor 2 (Homo sapiens) (Q16236 whole entry, looked up): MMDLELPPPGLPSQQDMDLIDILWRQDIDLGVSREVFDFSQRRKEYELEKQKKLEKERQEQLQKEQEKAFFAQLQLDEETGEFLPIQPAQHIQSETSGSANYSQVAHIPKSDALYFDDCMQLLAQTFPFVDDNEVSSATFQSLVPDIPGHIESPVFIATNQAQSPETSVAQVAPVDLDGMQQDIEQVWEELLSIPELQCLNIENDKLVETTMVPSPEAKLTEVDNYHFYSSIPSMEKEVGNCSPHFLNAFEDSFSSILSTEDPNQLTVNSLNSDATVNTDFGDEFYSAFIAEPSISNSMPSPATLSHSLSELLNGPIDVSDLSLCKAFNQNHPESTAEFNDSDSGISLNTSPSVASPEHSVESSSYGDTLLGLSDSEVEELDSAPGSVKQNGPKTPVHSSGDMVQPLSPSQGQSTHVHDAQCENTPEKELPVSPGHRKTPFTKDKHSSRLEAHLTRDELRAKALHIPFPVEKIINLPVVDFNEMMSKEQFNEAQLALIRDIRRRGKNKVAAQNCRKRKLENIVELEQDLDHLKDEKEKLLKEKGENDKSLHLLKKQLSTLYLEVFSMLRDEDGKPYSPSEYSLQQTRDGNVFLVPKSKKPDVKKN
Chain of Signal transducer and activator of transcription 3 (Homo sapiens) (P40763 whole entry, looked up): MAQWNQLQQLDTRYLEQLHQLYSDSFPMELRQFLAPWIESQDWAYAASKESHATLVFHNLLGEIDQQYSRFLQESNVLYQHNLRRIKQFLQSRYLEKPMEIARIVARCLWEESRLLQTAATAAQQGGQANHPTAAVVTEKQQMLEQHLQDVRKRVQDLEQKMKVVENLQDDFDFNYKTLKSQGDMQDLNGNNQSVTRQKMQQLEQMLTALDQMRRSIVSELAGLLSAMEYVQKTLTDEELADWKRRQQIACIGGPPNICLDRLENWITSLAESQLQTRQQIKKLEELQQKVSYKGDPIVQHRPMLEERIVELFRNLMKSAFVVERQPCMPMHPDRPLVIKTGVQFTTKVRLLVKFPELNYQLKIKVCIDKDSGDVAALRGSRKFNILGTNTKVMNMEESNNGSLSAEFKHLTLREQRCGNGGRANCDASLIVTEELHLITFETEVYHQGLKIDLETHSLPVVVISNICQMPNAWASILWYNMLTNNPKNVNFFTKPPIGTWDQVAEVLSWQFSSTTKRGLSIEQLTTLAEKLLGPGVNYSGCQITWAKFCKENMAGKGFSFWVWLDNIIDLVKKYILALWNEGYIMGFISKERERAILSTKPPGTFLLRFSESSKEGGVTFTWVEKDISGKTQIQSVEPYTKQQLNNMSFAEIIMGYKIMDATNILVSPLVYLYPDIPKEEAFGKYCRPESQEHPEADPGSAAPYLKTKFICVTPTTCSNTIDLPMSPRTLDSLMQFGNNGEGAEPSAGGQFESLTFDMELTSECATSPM
Chain of Cellular tumor antigen p53 (Homo sapiens) (P04637 whole entry, looked up): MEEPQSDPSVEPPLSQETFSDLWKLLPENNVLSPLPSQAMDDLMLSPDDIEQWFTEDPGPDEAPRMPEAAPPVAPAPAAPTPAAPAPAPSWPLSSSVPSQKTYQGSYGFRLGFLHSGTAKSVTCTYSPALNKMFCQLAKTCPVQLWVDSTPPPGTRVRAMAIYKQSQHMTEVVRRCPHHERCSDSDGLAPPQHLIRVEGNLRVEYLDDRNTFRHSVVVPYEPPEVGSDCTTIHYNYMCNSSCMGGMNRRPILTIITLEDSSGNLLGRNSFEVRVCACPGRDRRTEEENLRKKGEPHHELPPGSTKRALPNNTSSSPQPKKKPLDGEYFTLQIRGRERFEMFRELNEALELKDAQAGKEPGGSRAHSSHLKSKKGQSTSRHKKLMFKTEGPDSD

As for `O=C(O)c1cccnc1`, the outcome in assay [1] was “inactive”; in [2] it was “inactive”; in [3], “inactive”; in assay [4], “inactive”; in assay [5], “inactive”; in the assay with TIMP1, TIMP1 (gene 7076), “inactive”. Besides, the outcome in [6], in assay [7], in assay [8], in [9], in assay [10] and in assay [11] was inactive.

As for `C#CC(O)C(CC)CCCC` (centres undefined), the compound was classed as inactive in assay [1], in assay [2], in assay [3], in [12], in assay [4] and in [5]. Besides, the outcome with TIMP1, TIMP1 (gene 7076) was “inactive”; in assay [6], “inactive”; in assay [8] it was “inactive”; in assay [9], “inactive”; in assay [10] it was “inactive”; in assay [11], “inactive”.

For `O=C(O)c1[nH]n(-c2ccc(S(=O)(=O)O)cc2)c(=O)c1N=Nc1ccc(S(=O)(=O)O)cc1`, the outcome in [1] was “inactive”; in assay [2], “inactive”; in [3], “inactive”; in assay [4] it was “inactive”; in [5] it was “inactive”; with TIMP1, TIMP1 (gene 7076), “inactive”. The result in [6], in [7], in assay [13], in assay [8], in [9] and in assay [10] was inactive. Moreover, the compound was classed as inactive in [11], in assay [14], in assay [15] and in [16]. Further, the AC50 in [14] is 0.189 nM (active); in [16] it was 0.0528 nM (active).

In the case of `Nc1nc(Cl)nc2c1ncn2[C@H]1C[C@H](O)[C@@H](CO)O1`, the outcome in assay [1] is “inactive”; in assay [2] it was “inactive”; with TIMP1, TIMP1 (gene 7076) it was “inactive”; in assay [13], “inactive”; in assay [17], “inactive”; in assay [15], “inactive”. The AC50 in assay [3] is 999 nM (active); in [12] it was 2810 nM (active); in [4], 200 nM (active); in [5] it was 365 nM (active); in assay [6], 732 nM (active); in assay [8], 1660 nM (active). For the same compound, the AC50 in [9] is 2420 nM (active); in assay [10], 1560 nM (active); in assay [11], 8620 nM (active); in [14] it was 271 nM (active) and 790 nM (active); in [16] it was 468 nM (active) and 960 nM (active).

As for `Cc1cn([C@H]2C=C[C@@H](CO)O2)c(=O)[nH]c1=O`, the result in [1], in [2], in [3], in assay [12], in [4] and in assay [5] was inactive. Also, the outcome with TIMP1, TIMP1 (gene 7076) is “inactive”; in [7], “inactive”; in [8] it was “inactive”; in assay [9] it was “inactive”; in assay [10], “inactive”; in assay [11], “inactive”. Besides, the compound was called inactive in assay [18].

Regarding `O=NO`, the outcome is “inactive” in assay [1]; “inactive” in assay [2]; “inactive” in [3]; “inactive” in [4]; “inactive” in assay [5]; “inactive” with TIMP1, TIMP1 (gene 7076). The result in assay [6], in [7], in assay [8], in assay [9], in assay [10] and in assay [11] was inactive.

As a reminder, the AC50 is the midpoint of the concentration-response curve, whichever way the signal moves.
